Test results from PubChem BioAssay (Tox21).
“And” between values parts separate entries of the source, which are not always exact repeats. Equal entries are not always repeated. Inconclusive results are not listed. A structure can be active in one record and inactive in another. The source made the active and inactive calls. Unless noted, the call rests on the fitted dose curve; in most records, active means well fitted curve in the direction sought with a large enough effect in the repeat runs; inconclusive means weak or mixed curves; inactive means no such curve, though single readings can be large; an effect the other way counts as inactive or inconclusive.

What was measured:
[1] = qHTS assay to identify small molecule agonists of H2AX (AID 1224845; active means well fitted activation curve with a large enough effect in the signal ratio in the repeat runs, not every such curve was filed as active; the % refers to the signal ratio; further: potency means the concentration at half of the fitted maximal effect)
Outline: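 Wild-type CHO-K1 cells, plated overnight, exposed 3hr at 37C to 15 concentrations (0.76% DMSO final). Lysed, then HTRF anti-pH2AX (S139) cryptate and anti-H2AX-d2 antibodies, 24 hr room temperature; 665/620 nm emission read.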

[2] = qHTS assay to identify small molecule agonists of the hypoxia (HIF-1) signaling pathway (AID 1224846; active means well fitted activation curve with a large enough effect in the signal ratio in the repeat runs, not every such curve was filed as active; the % refers to the signal ratio)
Outline: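 HRE-bla ME-180 beta-lactamase reporter cells in medium with 0.5% dialyzed FBS, pre-incubated 5 h then exposed to compounds 17 h at 37C, 5% CO2; reporter induction read with CCF4-AM FRET substrate.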

[3] = qHTS assay to identify small molecule agonists of H2AX - cell viability counter screen (AID 1224847; calls by dose curve; further: nearly all actives have a fitted effect of over 30% in size; further: potency means the concentration at half of the fitted maximal effect)
Outline: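 Counter-screen for viability: CellTiter-Glo ATP luminescence read after 3 h compound treatment (15-point titration, 0.76% DMSO final) of CHO-K1 cells at 37C, with 30 min room-temperature reagent incubation.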

[4] = qHTS RealTime-Glo MT Cell Viability Assay in HepG2 cells - 24 hour (AID 1224867); further: nearly all actives have a fitted effect of over 50% in size; further: potency means the concentration at half of the fitted maximal effect
Outline: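 Cell number in HepG2 cultures estimated from NanoLuc luminescence generated by metabolic reduction of a prosubstrate by living cells. The homogeneous, nonlytic format allowed repeated reads at 0, 8, 16, 24, 32 and 40 h of compound exposure.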

[5] = qHTS RealTime-Glo MT Cell Viability Assay in HEK293 cells - 32 hour (AID 1224868); further: nearly all actives have a fitted effect of over 50% in size; further: potency means the concentration at half of the fitted maximal effect
Outline: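 Homogeneous bioluminescent viability format in HEK293 cells (600 cells/well). Following 5 h at 37 C/5% CO2, 23 nL compound was pintooled; the signal was measured repeatedly during 40 h incubation.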

[6] = A CellTox Green Cytotoxicity Assay to monitor cytotoxicity in HEK293 cells - 0 hour (AID 1224869); further: nearly all actives have a fitted effect of over 50% in size
Outline: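 HEK293 cells, 600/well, were preincubated 5 hours and then exposed to compounds at 37 C for up to 40 hours. A cell-impermeant cyanine dye staining dead-cell DNA was read by fluorescence at 0, 8, 16, 24, 32 and 40 h time points.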

[7] = qHTS RealTime-Glo MT Cell Viability Assay in HepG2 cells - 40 hour (AID 1224870); further: nearly all actives have a fitted effect of over 50% in size; further: potency means the concentration at half of the fitted maximal effect
Outline: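 HepG2 cells (600/well) mixed with RealTime-Glo MT reagent, settled 5 h at 37 C/5% CO2 before compound addition. Nonlytic NanoLuc luminescence from viable-cell prosubstrate reduction read repeatedly during 40 h treatment at 37 C.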

[8] = qHTS assay to identify small molecule antagonists of the estrogen related receptor (ERR) signaling pathway from Tox21 library (AID 1224848); further: nearly all actives have a fitted effect of over 50% in size; further: potency means the concentration at half of the fitted maximal effect
Outline: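 Luminescent reporter read-out (ONE-Glo) from NTP's ERR cell line after 18 h treatment at 37 C with DMSO-dissolved Tox21 compounds; cells pre-plated 6 h beforehand at 2,000 per well.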

[9] = qHTS assay to identify small molecule agonists of the estrogen related receptor (ERR) signaling pathway from Tox21 library (AID 1224849; calls by dose curve; further: nearly all actives have a fitted effect of over 15% in size); conditions: ERR reporter cell line, ONE-Glo luciferase, 18 h
Outline: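 ERR reporter cells (NTP line) pre-incubated 6 hours at 37 C, then exposed to compounds for 18 hours at 37 C. ONE-Glo luciferase luminescence was read after 30 minutes at room temperature.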
On the % scale 0 is the no-effect control and ±100 the full control effect.

CC(=O)O[C@]1(C(C)=O)CC[C@H]2[C@@H]3C=C(Cl)C4=CC(=O)CC[C@]4(C)[C@H]3CC[C@@]21C
101 µM (active) and inactive: Potency [3]
active: Potency [5] 19.5 µM
inactive: Potency [1] | outcome [2] | Potency [4] | Potency [6] | Potency [7]

CN(C)CCCN1c2ccccc2Sc2ccc(Cl)cc21
inactive: activity change, positive = activation ([9]; at 42.5 µM (top of the series)) -35.5% | activity change, positive = activation ([9]; at 92.4 µM (top of the series)) -80.4% | Potency [6]
active: Potency [3] 55.2 µM | Potency [8] 54.5 µM | Potency [4] 43.6 µM and 23.9 µM | Potency [5] 24.5 µM and 23.9 µM | Potency [7] 30.9 µM and 23.9 µM

Cc1ccc(S(=O)(=O)O)cc1C
inactive: Potency [1] | outcome [2] | Potency [3] | Potency [4] | Potency [5] | Potency [6] | Potency [7]

CC[C@]12CCCN3CCc4c(n(c5ccccc45)[C@@](O)(C(=O)OC)C1)[C@@H]32
inactive: Potency [1] | Potency [3] | Potency [8] | activity change, positive = activation ([9]; at 42.5 µM (top of the series)) 7.75% | activity change, positive = activation ([9]; at 92.4 µM (top of the series)) -6.91% | Potency [4] | Potency [5] | Potency [6] | Potency [7]

c1ccc2c(c1)ccc1ncccc12
inactive: Potency [1] | outcome [2] | Potency [3] | Potency [8] | activity change, positive = activation ([9]; at 92.4 µM (top of the series)) -5.44% | Potency [4] | Potency [5] | Potency [6] | Potency [7]

Cc1cccc(Nc2ccccc2C(=O)O)c1C
inactive: Potency [1] | Potency [3] | Potency [4] | Potency [5] | Potency [6] | Potency [7]

COc1ccc(-c2coc3cc(O)cc(O)c3c2=O)cc1
inactive: Potency [1] | Potency [4] | Potency [6] | Potency [7]
active: Potency [3] 36 µM | Potency [5] 44 µM and 49 µM

Cc1ccc([N+](=O)[O-])c(C)c1
38.9 µM (active) and inactive: Potency [5]
4.5 µM (active) and inactive: Potency [1]
inactive: outcome [2] | Potency [3] | activity change, positive = activation ([9]; at 92.4 µM (top of the series)) 6.89% | Potency [4] | Potency [6]
12.2 µM (active) and inactive: Potency [8]

Clc1ccc(Sc2cc(Cl)c(Cl)cc2Cl)cc1
inactive: Potency [1] | outcome [2] | Potency [3] | Potency [4] | Potency [5] | Potency [6] | Potency [7]

Cc1ccc(/C(=C\CN2CCCC2)c2ccccn2)cc1
inactive: Potency [1] | Potency [3] | Potency [4] | Potency [5] | Potency [6] | Potency [7]

Cc1ccc(C)c(O)c1
inactive: Potency [1] | outcome [2] | Potency [3] | Potency [4] | Potency [5] | Potency [6]

CC/C(=C(/CC)c1ccc(O)cc1)c1ccc(O)cc1
112 µM (active) and inactive: Potency [3]
active: Potency [5] 10.9 µM and 27.5 µM
inactive: Potency [1] | Potency [4] | Potency [6]

c1ccc2c(c1)ccc1cc3c(ccc4ccccc43)cc12
inactive: outcome [2] | Potency [3] | Potency [4] | Potency [5] | Potency [6] | Potency [7]

Brc1nc2ccccc2s1
inactive: Potency [1] | outcome [2] | Potency [3] | Potency [4] | Potency [5] | Potency [6]

Cc1ccc2c(c1)C(=O)OC2=O
inactive: Potency [1] | outcome [2] | Potency [3] | Potency [4] | Potency [5] | Potency [6] | Potency [7]

OC[C@H]1O[C@@H]2O[C@H]3[C@H](O)[C@@H](O)[C@@H](O[C@H]4[C@H](O)[C@@H](O)[C@@H](O[C@H]5[C@H](O)[C@@H](O)[C@@H](O[C@H]6[C@H](O)[C@@H](O)[C@@H](O[C@H]7[C@H](O)[C@@H](O)[C@@H](O[C@H]1[C@H](O)[C@H]2O)O[C@@H]7CO)O[C@@H]6CO)O[C@@H]5CO)O[C@@H]4CO)O[C@@H]3CO
inactive: Potency [1] | outcome [2] | Potency [3] | Potency [4] | Potency [5] | Potency [6]

CC(C)(C)c1cccc(C(C)(C)C)c1O
inactive: Potency [1] | outcome [2] | Potency [3] | Potency [4] | Potency [6] | Potency [7]
24 µM (active) and inactive: Potency [5]

C=CN1CCCC1=O
inactive: Potency [1] | outcome [2] | Potency [3] | Potency [4] | Potency [5] | Potency [6]

CC(C)[C@@H]1CC[C@@H](C)CC1=O
inactive: Potency [1] | outcome [2] | Potency [3] | Potency [4] | Potency [5] | Potency [6] | Potency [7]

CCO[Si](CCCNC(N)=O)(OCC)OCC
inactive: Potency [1] | outcome [2] | Potency [3] | Potency [8] | activity change, positive = activation ([9]; at 92.4 µM (top of the series)) 8.59% and 5.1% | Potency [4] | Potency [5] | Potency [6]

CCOC(=O)C(C)Oc1ccc(Oc2cnc3cc(Cl)ccc3n2)cc1 (stereo not given)
inactive: Potency [1] | outcome [2] | Potency [4] | Potency [6] | Potency [7]
active: Potency [5] 39.9 µM

C=CC(C)(O)CCC=C(C)C (stereo not given)
inactive: Potency [1] | outcome [2] | Potency [3] | Potency [4] | Potency [5] | Potency [6] | Potency [7]

C[C@]12CC[C@@H]3c4ccc(O)cc4CC[C@H]3[C@@H]1CC[C@H]2O
active: Potency [8] 15.6 µM and 27.3 µM | Potency [5] 5.59 µM and 13.8 µM
inactive: Potency [1] | Potency [3] | activity change, positive = activation ([9]; at 92.4 µM (top of the series)) -38.5% and -39.7% | Potency [4] | Potency [6] | Potency [7]

ClC/C=C/CCl
inactive: Potency [1] | outcome [2] | Potency [3] | Potency [8] | activity change, positive = activation ([9]; at 92.4 µM (top of the series)) -1.09% and 0.131% | Potency [4] | Potency [5] | Potency [6] | Potency [7]

Nc1ccc2c(O)cc(S(=O)(=O)O)cc2c1
active: Potency [8] 24.4 µM and 13.7 µM | Potency [5] 6.17 µM
inactive: outcome [2] | Potency [3] | activity change, positive = activation ([9]; at 92.4 µM (top of the series)) -54% and -40.6% | Potency [4] | Potency [6] | Potency [7]
